KB-3-1 cytotox: KB-3-1 parental cell cytotoxicity; KB-3-1 viability, CellTiter-Glo ATP luminescence, 72 h; Potency, µM (doses to about 46.1 µM), hits mostly cytotoxic; 400,000 tested, 1.4% active; note: nearly all actives have a fitted effect of over 60% in size
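Parental KB-3-1 adenocarcinoma cells in phenol-red-free DMEM with 10% FBS were pin-treated with compounds at several concentrations, incubated 72 h at 37 °C, and viability read by CellTiter-Glo luminescence; concentration-effect curves were fitted after normalization.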
HT1080NT lethal: kills 2HG-producing HT-1080-NT fibrosarcoma cells | Potency, µM (highest dose often 46.1 µM), inactives show top-dose activity, negative = less viability, actives largely listed as cytotoxic | 360,000 tested, 1.6% active | HT-1080-NT fibrosarcoma viability, CellTiter-Glo ATP luminescence, 48 h;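 note: NT is the 2HG producing partner of a matched IDH1 knockdown line; 0% = DMSO-treated cells and -100% = media-only wells without cells; nearly all actives have a fitted effect of over 55% in size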
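Compounds were tested in concentration-response format on HT-1080-NT cells for 48 hours at 37 degrees C. Cell viability came from CellTiter-Glo luminescence; curves were classified by r2, response magnitude and activity.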
HT1080 IDH1KD tx: HT-1080 IDH1 knockdown cell toxicity (counter line). HT-1080 IDH1 knockdown viability, ATP luminescence, 48 h. Potency, µM (doses to about 46.1 µM), without a hit: top-dose activity, negative = toxicity, actives largely listed as cytotoxic. 360,000 tested, 2% active. AID 686971;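 note: 0% = DMSO wells and -100% = cell-free medium wells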
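Viability of IDH1-knockdown HT-1080 fibrosarcoma cells was assessed by CellTiter-Glo after 48 h at 37 °C with titrated compound; concentration-effect curves were classified by fit quality and response size.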
DT40 TDP1 CPT: growth inhibition of DT40 Tdp1-/-;hTDP1 cells with camptothecin (screen for TDP1 inhibitors). AID 686979. 420,000 tested, 12% active. chicken DT40 Tdp1-/-;hTDP1 cells + 20 nM CPT, ATP luminescence, 48 h. Potency, µM (top dose mostly 46.2 µM), for inactives: at the top dose activity change, negative = growth inhibition, hits mostly inhibitors; note: nearly all actives have a fitted effect of over 55% in size
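Chicken DT40 Tdp1-/- cells stably complemented with human TDP1 were seeded at 400 cells/well in medium containing 20 nM camptothecin, exposed to pin-transferred compounds, and grown at 37 °C for at least 48 hr. Viability was read as ATP luminescence.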
KB-V1 cytotox: kills drug-selected multidrug resistant KB-V1 cells; 400,000 tested, 3.4% active; Potency, µM (highest dose often 46.1 µM), most hits filed as cytotoxic; AID 1347076; KB-V1 MDR cells viability, CellTiter-Glo, 72 h; note: nearly all actives have a fitted effect of over 60% in size
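Luminescent ATP read-out (CellTiter-Glo, 10 min) measures survival of drug-selected KB-V1 MDR cells after 72 h, 37 degrees C compound exposure. Medium: phenol-red-free DMEM, 10% FBS. Values from fitted concentration-response curves.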
DT40 TDP1 no CPT: qHTS for Inhibitors of human tyrosyl-DNA phosphodiesterase 1 (TDP1): qHTS in cells in absence of CPT; DT40 Tdp1-/- hTDP1 cells, no CPT, ATP luminescence, 48 h; Potency, µM (top dose mostly 46.2 µM), without a hit: at the top dose activity change, negative = growth inhibition, usual class: inhibitors; 420,000 tested, 15% active; AID 686978, 2013; note: nearly all actives have a fitted effect of over 55% in size
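Luminescent ATP content (CellTiter-Glo) served as the growth readout. Knockout chicken DT40 cells expressing human TDP1 were exposed to compounds without camptothecin for a minimum 48 hr at 37 °C.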
* marks the source's active call; other numbers are inactive results; i = inactive; ? = inconclusive; nt = no result given; ! = a repeat was not active. Hits are enriched below; roughly 19% of the tested compounds scored in any of these assays. Calls come from the whole dose curve; as a rule, active = well fitted curve in the direction sought with a large enough effect; inconclusive = small, poorly fitted or top-dose-only effect, or another doubt; inactive = no such curve, though single readings can be large; an effect the other way counts as inactive or inconclusive. Unless noted, % is set by controls: 0 for no effect and ±100 for the full control effect; potency is the fitted concentration of half-maximal effect.

SMILES | KB-3-1 cytotox | HT1080NT lethal | HT1080 IDH1KD tx | DT40 TDP1 CPT | KB-V1 cytotox | DT40 TDP1 no CPT
COc1ccc(OC)c(C2C=C(c3ccc(C)c(C)c3)Nc3nnnn32)c1 (configuration not stated) | 6.5µM* | ? | ? | 4.6µM* | 6.5µM* | 2.3µM*
CCOC(=O)C1=C(CSc2nc3c(cc2C#N)CN(C)CC3)OC(N)=C(C#N)C1c1ccccc1 (configuration not stated) | i | 0% | 5% | ? | i | 29µM*
CCOC(=O)C(c1nc2ccccc2[nH]1)n1c(-c2ccccn2)nc2ccccc21 (configuration not stated) | i | -14% | -8% | ? | ? | -29%
COc1ccc(CCNC(=O)c2c(C)oc3ncn(CC(C)C)c(=O)c23)cc1OC | i | nt | nt | -15% | i | ?
O=C(O)CC1(c2ccc(F)cc2)C2CC3CC(C2)CC1C3 (configuration not stated) | i | -2% | 0% | -8% | i | -19%
O=S(=O)(c1ccc2c(Cl)cccc2c1)N1CCN(c2nc(-c3cccs3)nc3ccccc23)CC1 | nt | 24% | 7% | -3% | nt | -10%
C[C@H](CO)N1C[C@H](C)[C@@H](CN(C)S(=O)(=O)c2ccccc2)Oc2c(NC(=O)Nc3ccc(C(F)(F)F)cc3)cccc2C1=O | ? | ? | ? | ? | i | 16µM*
CCc1ccc(-n2nc(CO)c(C(=O)NCc3ccccc3OC)n2)cc1 | nt | nt | nt | -1% | nt | -3%
COc1ccc(OCCCCc2c(C)n[nH]c2C)cc1 | i | -2% | 1% | 23µM* | i | ?
CCc1ccc(S(=O)(=O)Nc2cc3c(cc2C)n(C)c(=O)n3C)cc1 | 5.2µM* | 16µM* | 15µM* | 5.2µM* | i | 2.9µM*
O=C(Cc1ccc(Cl)cc1)NCCc1cnc[nH]1 | i | 5% | 11% | 0% | i | -3%
COc1ccc(NC(=O)c2cc(SC)ccc2Cl)cc1 | i | -11% | -25% | 23µM* | 15µM* | ?
Cc1ccccc1S(=O)(=O)N1C[C@H]2CON(C)[C@H]2C[C@H]1c1cccc(-c2ccc(C#N)cc2)c1 | i | 0% | -12% | 21µM* | i | ?
O=C(C1CCC(Cn2c(=O)c3sccc3n(Cc3ccccc3)c2=O)CC1)N1CCCCC1 (configuration not stated) | i | nt | nt | ? | i | ?
Cc1ccc(NC(=O)C(CC(C)C)NS(=O)(=O)c2ccc3c(c2)oc(=O)n3C)c(C)c1 (configuration not stated) | i | nt | nt | 17% | i | -11%
CCOC(=O)c1c(C)[nH]c(C(=O)OCC(=O)c2ccccc2)c1C | i | 4% | 4% | ? | ? | ?
COc1ccc(Nc2nc(-c3cccc([N+](=O)[O-])c3)nc3ccccc23)c(OC)c1 | i | -3% | 3% | ? | i | 18µM*
CCC(=O)N1c2ccccc2CC1C(=O)NCCN1CCN(c2cccc(C(F)(F)F)c2)CC1 (configuration not stated) | i | nt | nt | 16µM* | i | 29µM*
CCN(CC)C(=O)C1=C(C)N(CCC2=CCCCC2)C(=O)C(CC(=O)NC2CCCC2)C1 (configuration not stated) | i | 2% | 16% | 1% | i | -27%
COc1ccc(-c2csc(NC(=O)c3ccccc3NS(=O)(=O)c3ccc(C)cc3)n2)cc1 | 2.6µM* | ? | ? | ? | 2.3µM* | 15µM*
CCc1nc2ccc(C(=O)NCCCn3ccnc3)cn2c1N(C)Cc1ccc(N(C)C)cc1 | i | 14% | 4% | ? | i | -21%
COc1cccc(Cn2c(=O)n(CC3CCC(C(=O)NC(C)C)CC3)c(=O)c3sccc32)c1 (configuration not stated) | i | nt | nt | -10% | i | 3%
O=C(NCc1ccc2c(c1)CCN2C(=O)c1ccncc1)c1ccc(Cl)cc1 | i | nt | nt | ? | ? | ?
CCn1c(N2CCN(C(=S)Nc3ccc(OC)cc3)CC2)nc2ccccc21 | i | -3% | -10% | 15µM* | ? | 15µM*
COc1ccc2oc(C(=O)N(C)CCOc3ccc(Cl)cc3)c(C)c2c1 | i | 10% | -1% | ? | i | -15%
SMILES | KB-3-1 cytotox | HT1080NT lethal | HT1080 IDH1KD tx | DT40 TDP1 CPT | KB-V1 cytotox | DT40 TDP1 no CPT
Cc1cccn2c(=O)c(C(=O)NCc3ccccc3Cl)c(O)nc12 | i | nt | nt | 16µM* | i | 23µM*
Oc1ccc(CNc2ccc(F)cc2)c2cccnc12 | ? | 18µM* | 18µM* | 2.9µM* | i | 1.6µM*
O=C(CC1c2ccccc2C=C(c2ccsc2)N1c1ccc(-c2cccnc2)cc1)C1CC1 (configuration not stated) | ? | -2% | -8% | ? | ? | 18µM*
CCN(CC)CCNC(=O)c1c(C)oc2ncn(C)c(=O)c12 | i | nt | nt | -23% | i | -8%
CC(Nc1nc(-c2ccncc2)nc2ccccc12)c1ccccc1 (configuration not stated) | i | -20% | -15% | 18µM* | i | 18µM*
O=C(Nc1nc(OCC(F)(F)F)cnc1/C=C\c1ccccc1)c1ccsc1 | i | 1% | 0% | 23µM* | i | ?
O=C(c1ccc(CN2CCc3ccccc3C2)cc1)N1CCN(c2ccc(F)cc2)CC1 | ? | -5% | -13% | 16µM* | ? | 13µM*
COc1ccccc1/C=C/C(=O)Nc1cccc(S(=O)(=O)NC2=NCCCCC2)c1 | i | 8% | 0% | ? | i | ?
COc1ccc(C2=NN(C(=S)Nc3ccccc3)C(c3ccccc3)C2)cc1 (configuration not stated) | i | 15% | 10% | ? | i | 18µM*
O=C(Cc1ccccc1)NCC(=O)OCc1cccc([N+](=O)[O-])c1 | i | 5% | 0% | -4% | i | 13%
Cc1cccc2c1NC(=O)/C2=C\C(=O)c1cccs1 | i | 18µM* | 16µM* | 4.6µM* | ? | 4.6µM*
O=C(NCCCCCCNC(=O)c1ccccc1O)c1ccccc1O | ? | 0% | -19% | ? | ? | 21µM*

Assay outcomes: PubChem BioAssay, National Center for Advancing Translational Sciences (NCATS)
